Results published in the supplement of paper PMC10127200.
Structures can show the parent of a compound that is named as a salt.

Test system: FB
Experiment: Euclidean distance of Cell Painting phenotypic profile (signed KS, 77 features) to DMSO centroid (dimensionless distance); 5 or 10 uM (library dependent); higher = stronger phenotypic change vs DMSO (phenoactivity)
Conditions: 48 h
How it was run: (§1)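 Five cancer lines, together with a healthy fibroblast line, received library compounds for 48 h at a library-dependent 10 or 5 uM and 0.1% DMSO final. Harmony then derived 77 features from confocal 20X images (9 fields/well) of the stained cells, scoring each as a signed Kolmogorov-Smirnov statistic against same-plate vehicle wells. After plate-position correction, correlation weighting and replicate averaging at the top dose, phenoactivity was taken as each profile's Euclidean distance to the median vehicle profile.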

SMILES | Euclidean distance
CC(C)/N=c1\cc2n(-c3ccc(Cl)cc3)c3ccccc3nc-2cc1Nc1ccc(Cl)cc1 [Clofazimine] | 1.7
COc1ccc(CNC(=O)Nc2ncc([N+](=O)[O-])s2)cc1 | 0.936
NC(=O)N/N=C/c1ccc([N+](=O)[O-])o1 [Nitrofural] | 1
CC(=O)NS(=O)(=O)c1ccc(N)cc1 [Sulfacetamide sodium salt hydrate] | 1.61
CC(=O)NS(=O)(=O)c1ccc(N)cc1 [Sulfacetamide] | 1.07
CCC[C@@H]1C[C@@H](C(=O)N[C@@H]([C@H]2O[C@H](SC)[C@H](O)[C@@H](O)[C@H]2O)[C@H](C)Cl)N(C)C1 [Clindamycin HCl] | 0.761
Cc1cc(NS(=O)(=O)c2ccc(N)cc2)nc(C)n1 [sulfaisodimidine] | 0.948
CO[C@H]1/C=C/O[C@@]2(C)Oc3c(C)c(O)c4c(c3C2=O)C2=NC3(CCN(CC(C)C)CC3)NC2=C(NC(=O)/C(C)=C\C=C\[C@H](C)[C@H](O)[C@@H](C)[C@@H](O)[C@@H](C)[C@H](OC(C)=O)[C@@H]1C)C4=O [Rifabutin] | 1.08
NS(=O)(=O)c1cc(Cl)c(Cl)c(S(N)(=O)=O)c1 [Dichlorphenamide] | 0.872

Test system: HEPG2
Experiment: as above
Conditions: 48 h
How it was run: as §1

SMILES | Euclidean distance
O=C(O)c1ccccc1O [Salicylic acid] | 0.308
CN1CCCN=C1/C=C/c1cccs1 [Pyrantel Pamoate] | 0.805
CN[C@@H]1[C@@H](O[C@H]2O[C@H](CO)[C@@H](N)[C@H](O)[C@H]2O)OC2C[C@@H](N)[C@@H](O[C@H]3[C@H](O)[C@@H](O)[C@H](N)C[C@@H]3N)OC2[C@@H]1O (stereo partly drawn) [Apramycin Sulfate] | 0.895
CCOC(=O)c1ccc(O)cc1 [Ethylparaben] | 0.385
CC(C)(C)c1[nH]cnc1/C=c1\[nH]c(=O)/c(=C/c2ccccc2)[nH]c1=O [Plinabulin (NPI-2358)] | 4.1
C[C@H](NC(=O)CCC(F)(F)F)C(=O)N[C@@H]1C(=O)N(CCO)c2ncccc2-c2ccccc21 | 0.66
CC1=C(/C=C/C(C)=C/C=C/C(C)=C/C(=O)Nc2ccc(O)cc2)C(C)(C)CCC1 [Fenretinide] | 1.91
Cn1cnc2c(F)c(Nc3ccc(Br)cc3F)c(C(=O)NOCCO)cc21 | 1.63
OC(CCN1CCCC1)(c1ccccc1)C1CCCCC1 (stereo not drawn) [Procyclidine HCl] | 1.33
CCN(C(=O)c1c(O)c2c(Cl)cccc2n(C)c1=O)c1ccccc1 [Laquinimod] | 0.638
COc1ccc(CN2CCN(C(c3ccc(F)cc3)c3ccc(F)cc3)CC2)c(OC)c1OC [Lomerizine 2HCl] | 1.13
O=c1cc(CO)occ1O [Kojic acid] | 0.625
CC[C@@H](C)Nc1cc(C(=O)N[C@H]2C[C@H]3CC[C@@H](C2)N3c2ccc(C(=O)C3CC3)cn2)c(C)cc1C(N)=O | 4.37
CCC(C)n1ncn(-c2ccc(N3CCN(c4ccc(OCC5COC(Cn6cncn6)(c6ccc(Cl)cc6Cl)O5)cc4)CC3)cc2)c1=O (stereo not drawn) [Itraconazole] | 1.02
CC(O)Cn1cnc2c1c(=O)n(C)c(=O)n2C (stereo not drawn) [Proxyphylline] | 0.686
C=C1CC[C@H](O)C/C1=C/C=C1\CCC[C@]2(C)[C@@H]([C@H](C)CCCC(C)(C)O)CC[C@@H]12 [Calcifediol] | 0.618
CC(C)C[C@H](NC(=O)CNC(=O)[C@H](Cc1ccc(O)cc1)NC(=O)[C@H](CO)NC(=O)[C@H](Cc1c[nH]c2ccccc12)NC(=O)[C@H](Cc1cnc[nH]1)NC(=O)[C@@H]1CCC(=O)N1)C(=O)N[C@@H](CCCNC(=N)N)C(=O)N1CCC[C@H]1C(=O)NCC(N)=O [Gonadorelin Acetate] | 0.828
COc1ccccc1N1CCN(CC(O)COc2cccc3ccccc23)CC1 (stereo not drawn) [Naftopidil] | 0.934
C=C1C(=O)O[C@H]2[C@H]1CC/C(C)=C/CC[C@@]1(C)O[C@@H]21 [(-)-Parthenolide] | 1.55
OCCN1C[C@H](O)[C@@H](O)[C@H](O)[C@H]1CO [Miglitol] | 0.675

SMILES | Euclidean distance
COc1ccc2cc([C@H](C)C(=O)O)ccc2c1 [Naproxen Sodium] | 0.593
CCCCCCOC(=O)NC(=N)c1ccc(NCc2nc3cc(C(=O)N(CCC(=O)OCC)c4ccccn4)ccc3n2C)cc1 [Dabigatran Etexilate] | 1.58
CN1CCC(=C2c3ccccc3CCc3cccnc32)CC1 [Azatadine dimaleate] | 0.437
COc1cc(Nc2ncc(F)c(Nc3ccc4c(n3)N(COP(=O)(O)O)C(=O)C(C)(C)O4)n2)cc(OC)c1OC [R788 (Fostamatinib) Disodium] | 0.696
CO[C@H]1C[C@@H]2CC[C@@H](C)[C@@](O)(O2)C(=O)C(=O)N2CCCC[C@H]2C(=O)O[C@H]([C@H](C)C[C@@H]2CC[C@H](n3cnnn3)[C@H](OC)C2)CC(=O)[C@H](C)/C=C(\C)[C@@H](O)[C@@H](OC)C(=O)[C@H](C)C[C@H](C)/C=C/C=C/C=C/1C [Zotarolimus(ABT-578)] | 1.45
CO[C@@H](C(=O)N1Cc2[nH]nc(NC(=O)c3ccc(N4CCN(C)CC4)cc3)c2C1)c1ccccc1 | 1.25
CCCCS(=O)(=O)N[C@@H](Cc1ccc(OCCCCC2CCNCC2)cc1)C(=O)O [Tirofiban Hydrochloride] | 0.871
CCOC(=O)c1ccc(N)cc1 [Benzocaine hydrochloride] | 0.264
CSc1nc2cc(Cl)c(Oc3cccc(Cl)c3Cl)cc2[nH]1 [Triclabendazole] | 1.43
CN[C@@H]1[C@H](O)[C@H](NC)[C@H]2O[C@@]3(O)C(=O)C[C@@H](C)O[C@H]3O[C@@H]2[C@H]1O [Spectinomycin 2HCl] | 0.555
CC(C)/N=c1\cc2n(-c3ccc(Cl)cc3)c3ccccc3nc-2cc1Nc1ccc(Cl)cc1 [Clofazimine] | 0.662
COc1ccc(CNC(=O)Nc2ncc([N+](=O)[O-])s2)cc1 | 1.02
NC(=O)N/N=C/c1ccc([N+](=O)[O-])o1 [Nitrofural] | 0.466
CC(=O)NS(=O)(=O)c1ccc(N)cc1 [Sulfacetamide sodium salt hydrate] | 0.38
CC(=O)NS(=O)(=O)c1ccc(N)cc1 [Sulfacetamide] | 0.298
CCC[C@@H]1C[C@@H](C(=O)N[C@@H]([C@H]2O[C@H](SC)[C@H](O)[C@@H](O)[C@H]2O)[C@H](C)Cl)N(C)C1 [Clindamycin HCl] | 0.82
Cc1cc(NS(=O)(=O)c2ccc(N)cc2)nc(C)n1 [sulfaisodimidine] | 0.529
CO[C@H]1/C=C/O[C@@]2(C)Oc3c(C)c(O)c4c(c3C2=O)C2=NC3(CCN(CC(C)C)CC3)NC2=C(NC(=O)/C(C)=C\C=C\[C@H](C)[C@H](O)[C@@H](C)[C@@H](O)[C@@H](C)[C@H](OC(C)=O)[C@@H]1C)C4=O [Rifabutin] | 2.11
NS(=O)(=O)c1cc(Cl)c(Cl)c(S(N)(=O)=O)c1 [Dichlorphenamide] | 0.87
